Source: PubChem (several laboratories)
NadD block: inhibitors of S. aureus NadD, primary screen, biochemical, colorimetric, uHTS; purified NadD enzyme, colorimetric absorbance read-out; Nicotinate-nucleotide adenylyltransferase NadD (Staphylococcus aureus N315); 0.78% of 360,000 active; inhibition, % at 20 µM; AID 602399, 2012; in the data active = inhibition above about 26%
Calb FLC: C. albicans growth inhibition with fluconazole, primary screen, CaCi-2 strain, Alamar Blue fluorescence. C. albicans CaCi-2 (fluconazole-resistant clinical isolate) + fluconazole, 48 h. growth inhibition, % (no concentration beside the values). 0.57% of 300,000 active;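 active = growth inhibition above about 58% in most replicates, limit read from the data, passing the limit was not always enough; inconclusive = exactly half the replicates above a set limit; inactive = most replicates below a set limit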;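 note: all wells also contain fluconazole at 8 µg/ml as a sub-toxic cotreatment; 0% = median of DMSO wells and 100% = median of geldanamycin control wells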
Mot1-301 SUMO: yeast Mot1-301 growth rescue at high temperature, primary screen, SUMOylation pathway inhibitor project, S. cerevisiae, ATP luminescence, 38.5C | growth rescue, % at 18.8 µM | S. cerevisiae Mot1-301 growth rescue; percent above DMSO median, 100 means doubled | 1% of 320,000 active | AID 2716, 2010;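 active = every valid replicate shows activation above 250% relative to neutral control wells; inactive = the rest, any valid replicate at or below 250%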;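 note: OY570 slx delta 5 strain wells were the positive control but not used for scaling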
ATG4B inhibitor: ATG4B protease inhibitors, primary screen, biochemical, fluorescence, uHTS; Cysteine protease ATG4B (Homo sapiens), Q9Y4P1; ATG4B cleavage of LC3-PLA2, NBD-HPC fluorescence, 1 h; inhibition, % at 8.33 µM; 0.51% of 340,000 active; AID 504462, 2011; in the data active = inhibition above about 40%
Target sequence (Q9Y4P1 whole entry, looked up): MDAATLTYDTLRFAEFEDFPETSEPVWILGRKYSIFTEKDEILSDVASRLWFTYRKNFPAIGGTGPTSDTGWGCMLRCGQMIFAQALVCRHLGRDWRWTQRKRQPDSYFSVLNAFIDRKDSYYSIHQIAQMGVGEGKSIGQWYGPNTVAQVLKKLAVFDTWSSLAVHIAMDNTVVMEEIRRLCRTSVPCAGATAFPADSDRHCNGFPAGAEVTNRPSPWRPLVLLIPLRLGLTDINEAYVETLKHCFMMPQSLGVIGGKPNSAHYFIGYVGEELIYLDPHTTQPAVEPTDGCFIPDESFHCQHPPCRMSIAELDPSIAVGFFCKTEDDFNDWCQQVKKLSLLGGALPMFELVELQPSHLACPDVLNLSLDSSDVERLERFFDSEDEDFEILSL
FAS-TE inh: FAS thioesterase domain inhibitors, primary screen, biochemical, fluorescence intensity, uHTS. Fatty acid synthase (Homo sapiens), P49327. recombinant FAS-TE, OMFH fluorogenic substrate, fluorescence endpoint. inhibition, % at 15 µM. 0.67% of 360,000 active. AID 602261, 2012;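 active = compounds whose normalised, plate-corrected inhibition of enzyme fluorescence in the single-dose primary screen is 50% or more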;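 note: 0% = DMSO with enzyme and 100% = substrate without enzyme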
FAS-TE conf: FAS thioesterase domain inhibitors, confirmation, biochemical, fluorescence intensity, single concentration | AID 624325, 2012 | shares compounds with FAS-TE inh | recombinant FAS-TE, OMFH fluorogenic substrate | 45% of 2,300 active | inhibition, % at 15 µM;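 active = compounds inhibiting the enzyme by at least 50% at 15 µM in any one of the replicates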;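 note: 0% = enzyme with DMSO only and 100% = wells lacking enzyme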
Active calls of the source: *; ? = inconclusive; . = no result shown. In the library only some 3.1% were active in any assay of this set; here they are far more common.

SMILES | NadD block | Calb FLC | Mot1-301 SUMO | ATG4B inhibitor | FAS-TE inh | FAS-TE conf
C[C@@H](c1ccccc1)N1C[C@H](COCc2ccccc2)Oc2cc(N3CC[C@@H](O)C3)ccc2S1(=O)=O | -4 | . | . | . | 40 | .
COc1ccc(NC(=O)c2cccc(Oc3ccc([N+](=O)[O-])cc3Cl)c2)cc1 | -6 | -2 | 3 | 5 | 52* | 9
COC(=O)c1ccc(COc2cc([N+](=O)[O-])cc3cccnc23)o1 | -1 | 18 | -16 | -2 | 55* | 57*
COc1cccc(NC(=O)CN2C(=O)COc3ccc(S(=O)(=O)N4CCC(C)CC4)cc32)c1 | 4 | 1 | 26 | -4 | 61* | 66*
O=C(NCc1ccc(F)cc1)C1CC(=O)N(C2CCCCC2)C1 (stereo not given) | 1 | -6 | -8 | 10 | -4 | .
O=C(Nc1ccc2c(c1)OCCO2)N1CCN(c2ccc(F)cc2)CC1 | 1 | 10 | . | 0 | -5 | .
CN1C(C(=O)NCc2cccc(Br)c2)CC2Cn3c(nc4cc(Cl)c(Cl)cc43)C21 (stereo not given) | 0 | -10 | 295 | 2 | 57* | 44*
C=CCc1cccc2cc(C(=O)Nc3ccc(F)cc3)c(=O)oc12 | 3 | 1 | -10 | -7 | -6 | .
COc1ccc(C(=O)N/C(=C\c2ccc([N+](=O)[O-])cc2)C(=O)NC(CCSC)C(=O)O)cc1 (stereo not given) | 4 | -1 | 8 | -1 | 57* | 53*
O=C(OCc1cn([C@H]2C[C@H](c3ccc(Cl)cc3)N(C(=O)C3CCCCC3)C[C@@H]2O)nn1)c1ccccc1 | -2 | . | . | . | 6 | .
CC1CCN(c2nc3c(c(=O)[nH]c(=O)n3C)n2CC(C)CSc2nnnn2-c2ccccc2)CC1 (stereo not given) | 2 | -14 | -5 | -9 | 7 | .
CC(=O)c1ccc(OCc2cc(C(=O)N3CCN(C4CCCC4)C(=O)C3)no2)cc1 | -1 | -3 | -10 | -3 | 0 | .
CCCCNC(=O)c1nc(C2CCN(S(=O)(=O)c3cccc(C(F)(F)F)c3)CC2)oc1-c1cccc(C(F)(F)F)c1 | -8 | . | . | . | 26 | .
CC(=O)Nc1cccc(-c2nc3ccccc3[nH]2)c1 | -4 | -3 | 1 | -6 | -4 | .
COc1ccc(-c2cc(C(=O)Nc3nc4c(C)cccc4s3)c3ccccc3n2)cc1OC | 13 | 3 | . | 15 | 68* | 13
Cc1cccc([C@@H]2[C@@H]3C(=O)N(Cc4ccccc4)C(=O)[C@@H]3[C@]3(CC(C)C)C(=O)N(c4cccc(Cl)c4)C(=O)N23)c1 | 12 | 13 | 17 | -2 | 72* | 27
O=C(NNC(=O)C1CC1)c1ccccc1[N+](=O)[O-] | -3 | -13 | 11 | -8 | -6 | .
CCCCCOc1ccc(Br)cc1CSC(=N)N | -7 | -12 | . | 16 | -160 | .
CCOC(=O)C1=C(C)n2c(s/c(=C/c3cccc([N+](=O)[O-])c3)c2=O)=NC1c1ccc(O)c(OC)c1 (stereo not given) | -3 | 16 | -7 | 25 | 12 | .
CCCC(=O)N1CCC1(C)C(=O)NS(=O)(=O)c1ccc(OC)cc1 (stereo not given) | -3 | . | . | . | -6 | .
CCOC(=O)[C@H]1[C@H]2COc3ccc(Br)cc3[C@@H]2N2C(=O)c3ccc(Cl)cc3NC(=O)[C@@]12C | -4 | . | 12 | 3 | 78* | 28
CC(C)(C)n1ncc2c(=O)n(Cc3cc(F)c(Cl)cc3Cl)cnc21 | -4 | . | 12 | -6 | 52* | 35
COC(=O)c1ccc(COc2ccc(C)cc2[N+](=O)[O-])o1 | 3 | 8 | -11 | -5 | 10 | .
CN(Cc1ccccc1)C(=O)c1cccc(NC(=O)Cc2ccc(NC(=O)C3CCN(S(=O)(=O)c4cccc([N+](=O)[O-])c4)CC3)cc2)c1 | 20 | . | . | -12 | 37 | .
